Key:
HCC1937 = test: relative cell viability, compound + erastin, vs DMSO (fraction of DMSO control); higher = less growth inhibition; conditions: 72 h
MDA-MB-231 = test: as above; conditions: 72 h
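Also: viability read by CCK-8 kit in 96-well plates, part of a combination screen pairing lipid-metabolism-targeting compounds with erastin.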

Row | SMILES | relative cell viability (HCC1937) | relative cell viability (MDA-MB-231)
1 | CC1CC(OC(=O)C(O)c2ccccc2)CC(C)(C)C1 (configuration not stated) [Cyclandelate] + CCOc1ccccc1-n1c(C(C)N2CCN(C(=O)COc3ccc(Cl)cc3)CC2)nc2ccccc2c1=O [erastin] | 0.828 | 0.606
2 | O=C(O)C(O)Cc1ccc(O)c(O)c1 (configuration not stated) [Sodium Danshensu] + CCOc1ccccc1-n1c(C(C)N2CCN(C(=O)COc3ccc(Cl)cc3)CC2)nc2ccccc2c1=O [erastin] | 0.746 | 0.968
3 | COC(=O)/C=C/c1cccc(N(Cc2ccc(-c3ccc(N(C)C)cc3)cc2)C(=O)C2CCCCC2)c1 [Fexaramine] + CCOc1ccccc1-n1c(C(C)N2CCN(C(=O)COc3ccc(Cl)cc3)CC2)nc2ccccc2c1=O [erastin] | 0.5 | 1.08
4 | CC[C@H](C)C(=O)O[C@H]1C[C@@H](C)C=C2C=C[C@H](C)[C@H](CC[C@@H]3C[C@@H](O)CC(=O)O3)[C@H]21 [Lovastatin] + CCOc1ccccc1-n1c(C(C)N2CCN(C(=O)COc3ccc(Cl)cc3)CC2)nc2ccccc2c1=O [erastin] | 0.804 | 0.569
5 | CN(C)c1cccc(-c2c3c(=O)n(-c4ccccc4Cl)[nH]c3cc(=O)n2C)c1 + CCOc1ccccc1-n1c(C(C)N2CCN(C(=O)COc3ccc(Cl)cc3)CC2)nc2ccccc2c1=O [erastin] | 0.61 | 1.23
6 | CS(=O)(=O)c1ccc(-c2nnc(/C=C/c3nnc(-c4ccc(C#N)cc4)o3)n2-c2ccccc2Cl)nc1 + CCOc1ccccc1-n1c(C(C)N2CCN(C(=O)COc3ccc(Cl)cc3)CC2)nc2ccccc2c1=O [erastin] | 0.735 | 0.668

— the supplement of paper PMC9492666
